# Reference: article PMC11062922 (Nature Chemical Biology, 2023)
# Where two headings read alike, the source gives them in different places.
# Columns and labels:
# Parameters in all cases: species or system human, MV4-11 + K-562 + COLO205 + SK-N-BE2 + OVCAR-8
# MTOR = conditions: read-out: apparent Kd, n = 1
# PIK3CG = conditions: read-out: apparent Kd, n = 1
# TGFBR2 = conditions: read-out: apparent Kd, n = 1
# PDGFRB = conditions: read-out: apparent Kd, n = 1
# CSK = conditions: read-out: apparent Kd; compound concentrations:100 nM and 1000 nM (sheet 'Samples'); n = 1
# EPHA1 = conditions: read-out: apparent Kd; compound concentrations:100 nM and 1000 nM (sheet 'Samples'); n = 1
# EPHB3 = conditions: read-out: apparent Kd; compound concentrations:100 nM and 1000 nM (sheet 'Samples'); n = 1
# JAK2 = conditions: read-out: apparent Kd, n = 1
# CDC42BPG = conditions: read-out: apparent Kd, n = 1
# CDK9 = conditions: read-out: apparent Kd, compound concentrations: 100 nM and 1000 nM (sheet 'Samples'), n = 1
# LYN = conditions: read-out: apparent Kd, compound concentrations: 100 nM and 1000 nM (sheet 'Samples'), n = 1
# AXL = conditions: read-out: apparent Kd, compound concentrations: 100 nM and 1000 nM (sheet 'Samples'), n = 1
# CDK2 = conditions: read-out: apparent Kd, compound concentrations: 100 nM and 1000 nM (sheet 'Samples'), n = 1
# ICK = conditions: read-out: apparent Kd, compound concentrations: 100 nM and 1000 nM (sheet 'Samples'), n = 1
# CDC42BPA = conditions: read-out: apparent Kd, n = 1
# CDC42BPB = conditions: read-out: apparent Kd, n = 1
# PRKG1 = conditions: read-out: apparent Kd, n = 1
# ROCK1 = conditions: read-out: apparent Kd, compound concentrations: 100 nM and 1000 nM (sheet 'Samples'), n = 1
# ULK1 = conditions: read-out: apparent Kd; compound concentrations:100 nM and 1000 nM (sheet 'Samples'); n = 1
# [1] = compound concentrations:100 nM and 1000 nM (sheet 'Samples')
compound,measurement,setting,value
Cc1cccc(Nc2nc(N[C@H]3CCNC3)ncc2C(N)=O)c1.Cl [GSK2197149A],potency estimated from few doses,MTOR; [1],532 nM
same,potency estimated from few doses,PIK3CG; [1],819 nM
same,potency estimated from few doses,TGFBR2; [1],1870 nM
CC(C)Oc1ccc2c(-c3ccnc(Nc4ccc(N5CCN(C)CC5)cc4)n3)cnn2n1 [GW696155X],potency estimated from few doses,PDGFRB; [1],2040 nM
CS(=O)(=O)CCn1c(=O)c(Oc2ccc(F)cc2F)cc2cnc(NC3CCOCC3)nc21 [RO5027956-000],potency estimated from few doses,CSK,1540 nM
same,potency estimated from few doses,EPHA1,724 nM
same,potency estimated from few doses,EPHB3,2330 nM
same,potency estimated from few doses,JAK2; [1],65.6 nM
CCn1c(-c2cccnc2O)nc2cnccc21 [SB-736715],potency estimated from few doses,"CDC42BPG; compound concentrations: 100 nM and 1000 nM (sheet 'Samples'), CATDS: 1.9794934428915799E-2",767 nM
same,potency estimated from few doses,CDK9; CATDS: 1.2439318728053501E-2,1990 nM
same,potency estimated from few doses,LYN; CATDS: 1.4378257714361201E-2,1420 nM
same,potency estimated from few doses,"MTOR; compound concentrations: 100 nM and 1000 nM (sheet 'Samples'), CATDS: 2.4342706030032701E-2",547 nM
same,potency estimated from few doses,"PIK3CG; compound concentrations: 100 nM and 1000 nM (sheet 'Samples'), CATDS: 9.1944344631326697E-2",91.6 nM
Cc1n[nH]c2cc(Nc3ccnc(Nc4cccc(CN5CCOCC5)c4)n3)ccc12 [GW682569X],potency estimated from few doses,"TGFBR2; compound concentrations: 100 nM and 1000 nM (sheet 'Samples'), CATDS: 0.113560287008428",891 nM
COc1cc[nH]c1/C=C1\C(=O)Nc2ccc(F)c(C#CC3(O)CCNCC3)c21.Cl [RO0282986-001],potency estimated from few doses,AXL; CATDS: 1.01827981772752E-2,1230 nM
same,potency estimated from few doses,CDK2; CATDS: 1.26412371427807E-2,615 nM
same,potency estimated from few doses,CDK9; CATDS: 1.1942255869273499E-2,724 nM
same,potency estimated from few doses,ICK; CATDS: 1.28060195349982E-2,593 nM
same,potency estimated from few doses,"PDGFRB; compound concentrations: 100 nM and 1000 nM (sheet 'Samples'), CATDS: 1.1337273569473399E-2",850 nM
c1cnn2ncc(-c3ccnc(Nc4ccc5c(c4)OCCO5)n3)c2c1 [GW806290X],potency estimated from few doses,CDK9; CATDS: 6.9114282023058901E-2,99.5 nM
same,potency estimated from few doses,ICK; CATDS: 0.106713874587666,50.6 nM
same,potency estimated from few doses,"TGFBR2; compound concentrations: 100 nM and 1000 nM (sheet 'Samples'), CATDS: 6.1295123324086299E-2",123 nM
NCC(NC(=O)c1cc(-c2cn[nH]c2)c(-c2ccnc3[nH]ccc23)s1)c1ccccc1.NCC(NC(=O)c1cc(-c2cn[nH]c2)c(-c2ccnc3[nH]ccc23)s1)c1ccccc1.O=C(O)C(F)(F)F.O=C(O)C(F)(F)F (centres unmarked) [GSK1325775A],potency estimated from few doses,"CDC42BPA; compound concentrations: 100 nM and 1000 nM (sheet 'Samples'), CATDS: 0.12802177694120001",75.6 nM
same,potency estimated from few doses,"CDC42BPB; compound concentrations: 100 nM and 1000 nM (sheet 'Samples'), CATDS: 0.23472145831324301",29.3 nM
same,potency estimated from few doses,"CDC42BPG; compound concentrations: 100 nM and 1000 nM (sheet 'Samples'), CATDS: 3.6567109546732701E-2",1070 nM
same,potency estimated from few doses,"PRKG1; compound concentrations: 100 nM and 1000 nM (sheet 'Samples'), CATDS: 5.9396104813121603E-2",330 nM
same,potency estimated from few doses,ROCK1; CATDS: 0.15957099257621499,52.4 nM
COc1ccc(Nc2nccc(-c3ccc(NC(=O)c4cc5cc(F)ccc5[nH]4)cc3)n2)cc1 [GSK1229496A],potency estimated from few doses,"JAK2; compound concentrations: 100 nM and 1000 nM (sheet 'Samples'), CATDS: 0.41035402481259398",584 nM
CCN(CC)Cc1ccc(Nc2nccc(-c3cnn4ncccc34)n2)cc1 [GW780056X],potency estimated from few doses,CDK9; CATDS: 0.168116243338059,19.4 nM
same,potency estimated from few doses,ICK; CATDS: 2.9886591978346599E-2,433 nM
same,potency estimated from few doses,"PDGFRB; compound concentrations: 100 nM and 1000 nM (sheet 'Samples'), CATDS: 2.40786043408843E-2",746 nM
COc1cc(Nc2nccc(-c3cnn4ncccc34)n2)cc(OC)c1 [GW801372X],potency estimated from few doses,"CDC42BPA; compound concentrations: 100 nM and 1000 nM (sheet 'Samples'), CATDS: 2.2465917361224799E-2",786 nM
same,potency estimated from few doses,CDK9; CATDS: 4.3233319898636102E-2,142 nM
same,potency estimated from few doses,ICK; CATDS: 7.2296176142385704E-2,49.6 nM
same,potency estimated from few doses,"PDGFRB; compound concentrations: 100 nM and 1000 nM (sheet 'Samples'), CATDS: 1.5756503418678101E-2",3520 nM
CN(c1ccc(NC(=O)NCCN2CCOCC2)cc1)c1ccnc(Nc2ccc(CS(C)(=O)=O)cc2)n1.Cl [GW830365A],potency estimated from few doses,"TGFBR2; compound concentrations: 100 nM and 1000 nM (sheet 'Samples'), CATDS: 5.51715170179801E-2",958 nM
Cl.Cl.NC(CNC(=O)c1cc(Br)c(-c2ccnc3[nH]ccc23)s1)c1ccccc1.NC(CNC(=O)c1cc(Br)c(-c2ccnc3[nH]ccc23)s1)c1ccccc1 (centres unmarked) [GSK1322949A],potency estimated from few doses,"CDC42BPB; compound concentrations: 100 nM and 1000 nM (sheet 'Samples'), CATDS: 4.7345157694920897E-2",499 nM
same,potency estimated from few doses,"CDC42BPG; compound concentrations: 100 nM and 1000 nM (sheet 'Samples'), CATDS: 3.2590652290340097E-2",1010 nM
same,potency estimated from few doses,ICK; CATDS: 2.9774635875568601E-2,1230 nM
same,potency estimated from few doses,"PRKG1; compound concentrations: 100 nM and 1000 nM (sheet 'Samples'), CATDS: 7.4482262143184694E-2",247 nM
same,potency estimated from few doses,ROCK1; CATDS: 9.3197598269089799E-2,181 nM
O=C1N=C(NCc2cccs2)O/C1=C\c1ccc2ncccc2c1 [RO4624208-000],potency estimated from few doses,"PIK3CG; compound concentrations: 100 nM and 1000 nM (sheet 'Samples'), CATDS: 5.5474832594148302E-2",936 nM
CC(=O)N[C@@H](Cc1ccc(OP(=O)(O)O)cc1)C(=O)N[C@H]1CCC(=O)N2CCC[C@@H](C(=O)NCc3ccc(Cl)cc3)N2C1=O [RO0325308-000],potency estimated from few doses,CSK,1550 nM
same,potency estimated from few doses,ULK1,1610 nM
CNCC#Cc1c(F)ccc2c1/C(=C/c1[nH]ccc1OC)C(=O)N2.Cl [RO0281601-001],potency estimated from few doses,ICK; CATDS: 2.2639550880060699E-2,1700 nM
CCn1c(-c2nonc2N)nc2c(C#CC(C)(C)O)nc(O[C@@H](CN)c3ccccc3)cc21.O=C(O)C(F)(F)F [GSK1007102B],potency estimated from few doses,CDC42BPA; [1],952 nM
same,potency estimated from few doses,CDC42BPB; [1],1280 nM
same,potency estimated from few doses,CDC42BPG; [1],191 nM
same,potency estimated from few doses,PRKG1; [1],9.31 nM
c1ccc(-c2n[nH]cc2Nc2ccnc3ccccc23)nc1 [GW694077X],potency estimated from few doses,ROCK1; CATDS: 2.4219369604879502E-2,1650 nM
same,potency estimated from few doses,"TGFBR2; compound concentrations: 100 nM and 1000 nM (sheet 'Samples'), CATDS: 2.8342721884761699E-2",940 nM
NC(=O)c1cc(-c2ccccc2)cc2c(C3CCNCC3)c[nH]c12 [GSK301362A],potency estimated from few doses,PDGFRB; [1],1630 nM
O=C(O)C(F)(F)F.O=C(O)C(F)(F)F.O=c1[nH]ccc2nc(N[C@@H]3CCCNC3)nc(Nc3ccc(S(=O)(=O)N4CCOCC4)cc3)c12.O=c1[nH]ccc2nc(N[C@@H]3CCCNC3)nc(Nc3ccc(S(=O)(=O)N4CCOCC4)cc3)c12 [GSK2177277A],potency estimated from few doses,AXL; CATDS: 1.0312125146775999E-2,251 nM
same,potency estimated from few doses,"CDC42BPA; compound concentrations: 100 nM and 1000 nM (sheet 'Samples'), CATDS: 6.6693958930569E-3",1260 nM
same,potency estimated from few doses,"CDC42BPB; compound concentrations: 100 nM and 1000 nM (sheet 'Samples'), CATDS: 1.0245441654914001E-2",255 nM
same,potency estimated from few doses,"CDC42BPG; compound concentrations: 100 nM and 1000 nM (sheet 'Samples'), CATDS: 1.3688403769646499E-2",119 nM
same,potency estimated from few doses,CDK2; CATDS: 8.3972230361842193E-3,481 nM
same,potency estimated from few doses,"JAK2; compound concentrations: 100 nM and 1000 nM (sheet 'Samples'), CATDS: 4.8200913683498499E-2",12.1 nM
same,potency estimated from few doses,LYN; CATDS: 7.0851480794777598E-3,942 nM
same,potency estimated from few doses,"PDGFRB; compound concentrations: 100 nM and 1000 nM (sheet 'Samples'), CATDS: 3.6594692875912202E-2",18.3 nM
same,potency estimated from few doses,"PIK3CG; compound concentrations: 100 nM and 1000 nM (sheet 'Samples'), CATDS: 7.6571772064284397E-3",679 nM
same,potency estimated from few doses,ROCK1; CATDS: 7.59809178232565E-3,700 nM
